Laboratory results published in the supplement of paper PMC9694430.

Assays:
Assay in all cases: thermal shift delta Tm vs DMSO control; higher = stronger stabilization (binding)
Conditions in all cases: 12.5 µM; protein concentration 2 µM
[1] = tested on: LOC_OS01G57100-cb003
In short: (§1)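 Thermal shift values come from differential scanning fluorimetry on purified rice kinase domains made in E. coli, with melting temperatures obtained from Boltzmann fits. Samples of 19.5 μl held 2 μM kinase, 100 mM potassium phosphate pH 7.5, 150 mM NaCl, 10% glycerol, 5 × SYPRO Orange and compound in DMSO, and were heated from 25°C to 95°C at 0.05°C/s. Each shift is a triplicate mean relative to the DMSO-only protein sample.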

[2] = tested on: LOC_OS01G60330-cb001
In short: as §1

[3] = tested on: LOC_OS01G60700-cb002
In short: as §1

[4] = tested on: LOC_OS01G63280-cb003
In short: as §1

[5] = tested on: LOC_OS01G67340-cb003
In short: as §1

[6] = tested on: LOC_OS01G70970-cb002
In short: as §1

[7] = tested on: LOC_OS02G07810-cb001
In short: as §1

[8] = tested on: LOC_OS02G08530-cb003
In short: as §1

[9] = tested on: LOC_OS02G14120-cb001
In short: as §1

[10] = tested on: LOC_OS02G17970-cb001
In short: as §1

[11] = tested on: LOC_OS02G45750-cb003
In short: as §1

[12] = tested on: LOC_OS02G54510-cb004
In short: as §1

[13] = tested on: LOC_OS03G04050-cb001
In short: as §1

[14] = tested on: LOC_OS03G12390-cb001
In short: as §1

[15] = tested on: LOC_OS03G27990-cb004
In short: as §1

[16] = tested on: LOC_OS03G50450-cb001
In short: as §1

[17] = tested on: LOC_OS03G50810-cb003
In short: as §1

[18] = tested on: LOC_OS04G35114-cb001
In short: as §1

[19] = tested on: T1, LOC_OS04G38480-cb003
T1 sequence (whole entry): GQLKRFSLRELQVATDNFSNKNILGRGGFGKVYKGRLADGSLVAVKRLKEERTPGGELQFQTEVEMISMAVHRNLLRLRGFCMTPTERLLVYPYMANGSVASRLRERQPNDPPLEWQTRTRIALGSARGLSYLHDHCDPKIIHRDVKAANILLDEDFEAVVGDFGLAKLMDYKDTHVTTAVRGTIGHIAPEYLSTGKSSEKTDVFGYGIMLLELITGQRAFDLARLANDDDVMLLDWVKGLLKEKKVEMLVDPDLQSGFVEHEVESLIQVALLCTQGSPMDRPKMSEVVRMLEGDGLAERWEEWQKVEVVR
In short: as §1

[20] = tested on: T2, LOC_OS04G41100-cb001
T2 sequence (whole entry): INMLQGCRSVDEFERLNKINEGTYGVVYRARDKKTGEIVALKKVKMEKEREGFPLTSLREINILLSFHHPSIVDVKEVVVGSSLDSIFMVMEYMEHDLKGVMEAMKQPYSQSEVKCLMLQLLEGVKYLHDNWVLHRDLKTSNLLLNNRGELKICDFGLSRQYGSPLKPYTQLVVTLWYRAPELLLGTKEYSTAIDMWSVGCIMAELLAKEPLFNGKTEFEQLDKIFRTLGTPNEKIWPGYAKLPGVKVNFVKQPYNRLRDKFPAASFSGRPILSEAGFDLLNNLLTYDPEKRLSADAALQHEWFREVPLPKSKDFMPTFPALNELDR
In short: as §1
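Note: purified Escherichia coli-expressed rice kinase domain construct.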

Row | Compound | thermal shift delta Tm [1] [°C] | thermal shift delta Tm [2] [°C] | thermal shift delta Tm [3] [°C] | thermal shift delta Tm [4] [°C] | thermal shift delta Tm [5] [°C] | thermal shift delta Tm [6] [°C] | thermal shift delta Tm [7] [°C] | thermal shift delta Tm [8] [°C] | thermal shift delta Tm [9] [°C] | thermal shift delta Tm [10] [°C] | thermal shift delta Tm [11] [°C] | thermal shift delta Tm [12] [°C] | thermal shift delta Tm [13] [°C] | thermal shift delta Tm [14] [°C] | thermal shift delta Tm [15] [°C] | thermal shift delta Tm [16] [°C] | thermal shift delta Tm [17] [°C] | thermal shift delta Tm [18] [°C] | thermal shift delta Tm [19] [°C] | thermal shift delta Tm [20] [°C]
1 | COc1cc2c(N3CCN(C(=O)Nc4ccc(OC(C)C)cc4)CC3)ncnc2cc1OCCCN1CCCCC1 [Tandutinib (MLN518)] | 0.97 | 0.04 | 0.63 | 0.12 | 0.5 | -0.15 | 0.79 | 0.33 | 0.24 | -0.44 | 1.37 | 0.74 | 0.9 | 0.38 | 0.28 | 0.42 | 0.95 | 1.58 | 1.79 | 0.92
2 | COc1cc2c(c(OC)c1OC)-c1c(cc3c(c1OC)OCO3)CC(C)C(C)C2 (stereo not given) [Schisandrin B (Sch B)] | 0.61 | 0.33 | 0.75 | 0.34 | -0.14 | 0.46 | 0.64 | 0.6 | 0.07 | 0.95 | -0.1 | -0.01 | 0.81 | 0.12 | 0.05 | 0.76 | 0.12 | 0.63 | 0.75 | 0.48
3 | Cc1ccccc1CN1C2=NCCN2C(=O)C2=C1CCN(Cc1ccccc1)C2 [TIC10 Analogue] | 1.53 | 0.24 | 1.04 | 0.12 | -0.3 | 0.36 | 0.85 | 1.02 | -0.11 | 0.86 | -0.1 | 0.13 | 0.49 | -0.16 | 0.09 | 0.31 | 0.21 | 0.79 | 0.2 | 0.45
4 | CC(C)NC(=O)COc1cccc(-c2nc(Nc3ccc4[nH]ncc4c3)c3ccccc3n2)c1 | 1.14 | 12.3 | 0.68 | 0.55 | 0.91 | 0.76 | 1.23 | 1.03 | 2.71 | 1.76 | 1.3 | 0.55 | 0.76 | -0.25 | 0.71 | 0.77 | 0.84 | 1.5 | 1.83 | 0.68
5 | COc1ccc(S(=O)(=O)N(CCO)c2ccccc2CN(C)C/C=C/c2ccc(Cl)cc2)cc1 [KN-93 Phosphate] | 2.05 | 2.19 | 0.56 | 0.11 | 0.92 | 0.38 | 0.44 | 0.66 | 0.97 | 0.03 | 0.73 | -0.27 | 0.31 | -0.19 | 0.2 | 0.48 | 0.29 | 0.92 | 1.75 | 0.58
6 | Cc1cnc(NC(=O)Nc2cc(Br)c(C)cc2OC[C@@H]2CNCCO2)cn1 | 0.95 | 0.18 | 0.72 | 0.14 | 0.03 | 0.38 | 0.19 | 2.28 | 0.85 | 0.19 | 2.48 | 0.18 | 0.38 | 0.98 | 0.74 | 0.51 | 2.11 | 1.71 | 0.59 | 0.37
7 | O=C1NC(=O)C(=Cc2ccc(-c3ccc(F)cc3)o2)S1 (stereo in doubt) | 3.43 | 0.21 | 0.92 | 0.52 | 1.18 | 0.36 | 1.67 | 1.15 | 0.34 | 1.28 | 0.93 | 0.18 | 0.6 | 0.59 | 0.53 | 0.23 | 0.29 | 1.05 | 0.83 | 0.69
8 | CC[C@@H]1C(=O)N(C)c2cnc(Nc3ccc(C(=O)N[C@H]4CC[C@H](N5CCN(CC6CC6)CC5)CC4)cc3OC)nc2N1C(C)C [Volasertib (BI 6727)] | 1.58 | 2.49 | 0.62 | 0.08 | 1.23 | 0.17 | 0.23 | 1.87 | -0.05 | 0.41 | 1.95 | 0.58 | 0.68 | 0.73 | 0.69 | 1.23 | 0.54 | 1 | 0.84 | 0.24
9 | CNC(=O)c1cc(COc2nnc(Nc3ccc(Cl)cc3)c3ccoc23)ccn1 [Telatinib] | 1.9 | 0.6 | 0.35 | 0.76 | 0.82 | 0.19 | 0.85 | 0.69 | -0.19 | 1.35 | 0.27 | 0.15 | 0.24 | -0.25 | 0.21 | 0.19 | 0.38 | 0.7 | 1.95 | 1.53
10 | Cc1ccc(NC(=O)c2ccc(CN3CC[C@H](N(C)C)C3)c(C(F)(F)F)c2)cc1Nc1nccc(-c2cncnc2)n1 [Bafetinib (INNO-406)] | 1.86 | 0.46 | 1.32 | 0.68 | 0.51 | 0.51 | 0.39 | 1.13 | 0.81 | 0.5 | 0.37 | 3.32 | 0.29 | 0.16 | 0.43 | 0.25 | 0.34 | 0.18 | 0.66 | 0.35
11 | COc1cc(CCc2cc(NC(=O)c3ccc(N4CC(C)NC(C)C4)cc3)n[nH]2)cc(OC)c1 (stereo not given) | 0.84 | 0.69 | 0.93 | 0.35 | 0.25 | 0.66 | 0.89 | 1.49 | 2.12 | -0.05 | 7.06 | 0.23 | 0.27 | 1.22 | 1.11 | 0.29 | 4.8 | 5.76 | 0.62 | 1.99
12 | NC1(Cc2ccc(Cl)cc2)CCN(c2ncnc3[nH]ccc23)CC1 | 2.25 | 2.06 | 0.71 | 0.51 | 0.58 | 0.53 | 0.47 | 1.24 | 1.88 | 0.79 | 0.79 | 0.26 | 0.46 | 1.47 | 0.26 | 0.97 | 0.62 | 0.68 | 0.64 | 0.33
